Data taken from ChEMBL document CHEMBL1961873, “Compounds: GSK PKIS; Assays: Nanosyn kinase panel” (2012).

Assays:
[1] = target: T1, Mitogen-activated protein kinase 12 (Homo sapiens) (UniProt P53778); settings: at 1 µM;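 also: values are averaged p38gamma kinase inhibition readings, compounds tested at 1 µM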
T1 sequence (whole entry): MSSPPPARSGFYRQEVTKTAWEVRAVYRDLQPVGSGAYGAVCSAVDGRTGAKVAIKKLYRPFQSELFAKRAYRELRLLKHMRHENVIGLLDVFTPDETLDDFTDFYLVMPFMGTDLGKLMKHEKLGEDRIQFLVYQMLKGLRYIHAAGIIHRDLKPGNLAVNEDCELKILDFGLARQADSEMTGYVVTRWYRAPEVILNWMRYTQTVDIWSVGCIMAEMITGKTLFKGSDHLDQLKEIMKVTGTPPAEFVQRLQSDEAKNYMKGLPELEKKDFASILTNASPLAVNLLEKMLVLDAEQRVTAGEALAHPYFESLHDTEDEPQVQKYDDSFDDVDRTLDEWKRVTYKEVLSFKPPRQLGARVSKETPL

[2] = target: SRSF protein kinase 1 (Homo sapiens) (UniProt Q96SB4); settings: at 0.1 µM
Chain of SRSF protein kinase 1 (Homo sapiens) (Q96SB4 whole entry, canonical isoform): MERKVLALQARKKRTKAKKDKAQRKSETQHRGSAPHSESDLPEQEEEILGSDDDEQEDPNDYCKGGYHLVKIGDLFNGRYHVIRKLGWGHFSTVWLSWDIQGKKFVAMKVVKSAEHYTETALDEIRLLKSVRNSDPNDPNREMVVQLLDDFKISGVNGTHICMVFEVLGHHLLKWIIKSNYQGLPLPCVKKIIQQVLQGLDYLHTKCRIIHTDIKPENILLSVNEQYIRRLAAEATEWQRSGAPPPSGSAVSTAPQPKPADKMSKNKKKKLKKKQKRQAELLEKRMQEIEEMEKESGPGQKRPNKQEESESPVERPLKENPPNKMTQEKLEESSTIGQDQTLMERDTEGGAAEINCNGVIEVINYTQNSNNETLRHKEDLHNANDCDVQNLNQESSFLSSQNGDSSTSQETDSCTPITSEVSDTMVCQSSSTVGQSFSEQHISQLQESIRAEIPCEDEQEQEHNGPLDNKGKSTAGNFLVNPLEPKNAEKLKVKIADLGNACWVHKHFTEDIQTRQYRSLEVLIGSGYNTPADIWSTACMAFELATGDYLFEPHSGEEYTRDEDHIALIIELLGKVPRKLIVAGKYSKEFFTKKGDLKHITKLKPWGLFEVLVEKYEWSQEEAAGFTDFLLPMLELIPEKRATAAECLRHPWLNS

[3] = target: SRSF protein kinase 1 (Homo sapiens) (UniProt Q96SB4); settings: at 1 µM
[4] = target: Phosphatidylinositol 4,5-bisphosphate 3-kinase catalytic subunit alpha isoform (Homo sapiens) (UniProt P42336); settings: at 0.1 µM
Chain of Phosphatidylinositol 4,5-bisphosphate 3-kinase catalytic subunit alpha isoform (Homo sapiens) (P42336 whole entry, canonical isoform): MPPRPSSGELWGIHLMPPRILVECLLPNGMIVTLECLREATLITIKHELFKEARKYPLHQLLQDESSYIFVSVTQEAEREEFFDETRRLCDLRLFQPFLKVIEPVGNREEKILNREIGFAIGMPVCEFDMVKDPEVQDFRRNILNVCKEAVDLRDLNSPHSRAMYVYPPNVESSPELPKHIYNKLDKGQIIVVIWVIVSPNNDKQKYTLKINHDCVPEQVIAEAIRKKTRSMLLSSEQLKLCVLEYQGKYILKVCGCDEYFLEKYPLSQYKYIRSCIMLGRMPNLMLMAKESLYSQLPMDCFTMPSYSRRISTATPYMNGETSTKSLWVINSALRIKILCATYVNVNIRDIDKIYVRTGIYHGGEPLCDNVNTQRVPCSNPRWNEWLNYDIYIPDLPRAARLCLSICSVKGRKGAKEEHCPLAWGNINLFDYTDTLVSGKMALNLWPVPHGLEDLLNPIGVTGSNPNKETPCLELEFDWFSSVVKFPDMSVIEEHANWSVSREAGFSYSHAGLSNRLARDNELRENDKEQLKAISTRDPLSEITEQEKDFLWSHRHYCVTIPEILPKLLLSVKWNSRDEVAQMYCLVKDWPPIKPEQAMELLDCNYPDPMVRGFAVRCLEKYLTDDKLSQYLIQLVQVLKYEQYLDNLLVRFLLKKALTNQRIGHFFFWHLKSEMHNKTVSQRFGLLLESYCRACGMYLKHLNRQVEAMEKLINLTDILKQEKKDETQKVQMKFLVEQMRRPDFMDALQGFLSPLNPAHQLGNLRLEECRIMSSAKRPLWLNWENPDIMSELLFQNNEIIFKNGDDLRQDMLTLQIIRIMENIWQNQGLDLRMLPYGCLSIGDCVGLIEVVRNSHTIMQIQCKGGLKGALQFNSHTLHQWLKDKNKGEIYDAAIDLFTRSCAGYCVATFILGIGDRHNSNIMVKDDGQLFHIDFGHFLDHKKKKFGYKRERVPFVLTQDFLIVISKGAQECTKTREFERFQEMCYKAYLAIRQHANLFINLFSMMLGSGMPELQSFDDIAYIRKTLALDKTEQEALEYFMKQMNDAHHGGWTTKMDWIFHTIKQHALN

[5] = target: Phosphatidylinositol 4,5-bisphosphate 3-kinase catalytic subunit alpha isoform (Homo sapiens) (UniProt P42336); settings: at 1 µM
[6] = target: T2, Phosphatidylinositol 4,5-bisphosphate 3-kinase catalytic subunit delta isoform (Homo sapiens) (UniProt O00329); settings: at 0.1 µM
T2 sequence (whole entry): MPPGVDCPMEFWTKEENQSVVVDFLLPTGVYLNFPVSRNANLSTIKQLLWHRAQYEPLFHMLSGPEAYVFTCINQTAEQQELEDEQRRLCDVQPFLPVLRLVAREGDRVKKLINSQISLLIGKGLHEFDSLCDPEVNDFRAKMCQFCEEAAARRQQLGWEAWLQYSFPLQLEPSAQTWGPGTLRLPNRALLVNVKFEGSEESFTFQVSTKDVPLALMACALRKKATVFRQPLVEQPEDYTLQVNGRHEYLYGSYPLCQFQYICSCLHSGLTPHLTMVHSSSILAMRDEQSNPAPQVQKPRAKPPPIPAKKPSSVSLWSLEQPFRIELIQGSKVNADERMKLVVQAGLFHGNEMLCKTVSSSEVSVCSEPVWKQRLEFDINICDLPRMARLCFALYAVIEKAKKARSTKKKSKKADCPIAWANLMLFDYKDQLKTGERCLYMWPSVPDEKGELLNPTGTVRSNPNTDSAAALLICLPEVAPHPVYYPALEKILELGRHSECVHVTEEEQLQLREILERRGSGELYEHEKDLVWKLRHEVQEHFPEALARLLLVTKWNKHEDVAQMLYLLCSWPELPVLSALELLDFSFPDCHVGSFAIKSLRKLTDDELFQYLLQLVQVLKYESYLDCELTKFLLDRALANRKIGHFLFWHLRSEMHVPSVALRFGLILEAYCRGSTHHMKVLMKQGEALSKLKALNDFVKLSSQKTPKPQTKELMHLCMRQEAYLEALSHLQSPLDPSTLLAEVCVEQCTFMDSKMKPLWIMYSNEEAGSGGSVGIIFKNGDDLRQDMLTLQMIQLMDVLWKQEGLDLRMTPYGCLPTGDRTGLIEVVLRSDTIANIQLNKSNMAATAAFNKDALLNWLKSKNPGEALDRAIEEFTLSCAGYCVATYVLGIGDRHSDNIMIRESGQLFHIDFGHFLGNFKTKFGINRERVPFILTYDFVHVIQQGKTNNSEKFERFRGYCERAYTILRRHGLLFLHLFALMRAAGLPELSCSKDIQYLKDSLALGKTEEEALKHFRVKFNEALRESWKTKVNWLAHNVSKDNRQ

[7] = target: T2, Phosphatidylinositol 4,5-bisphosphate 3-kinase catalytic subunit delta isoform (Homo sapiens); settings: at 1 µM
[8] = target: Phosphatidylinositol 4-kinase beta (Homo sapiens) (UniProt Q9UBF8); settings: at 0.1 µM
Chain of Phosphatidylinositol 4-kinase beta (Homo sapiens) (Q9UBF8 2-816 limits assumed): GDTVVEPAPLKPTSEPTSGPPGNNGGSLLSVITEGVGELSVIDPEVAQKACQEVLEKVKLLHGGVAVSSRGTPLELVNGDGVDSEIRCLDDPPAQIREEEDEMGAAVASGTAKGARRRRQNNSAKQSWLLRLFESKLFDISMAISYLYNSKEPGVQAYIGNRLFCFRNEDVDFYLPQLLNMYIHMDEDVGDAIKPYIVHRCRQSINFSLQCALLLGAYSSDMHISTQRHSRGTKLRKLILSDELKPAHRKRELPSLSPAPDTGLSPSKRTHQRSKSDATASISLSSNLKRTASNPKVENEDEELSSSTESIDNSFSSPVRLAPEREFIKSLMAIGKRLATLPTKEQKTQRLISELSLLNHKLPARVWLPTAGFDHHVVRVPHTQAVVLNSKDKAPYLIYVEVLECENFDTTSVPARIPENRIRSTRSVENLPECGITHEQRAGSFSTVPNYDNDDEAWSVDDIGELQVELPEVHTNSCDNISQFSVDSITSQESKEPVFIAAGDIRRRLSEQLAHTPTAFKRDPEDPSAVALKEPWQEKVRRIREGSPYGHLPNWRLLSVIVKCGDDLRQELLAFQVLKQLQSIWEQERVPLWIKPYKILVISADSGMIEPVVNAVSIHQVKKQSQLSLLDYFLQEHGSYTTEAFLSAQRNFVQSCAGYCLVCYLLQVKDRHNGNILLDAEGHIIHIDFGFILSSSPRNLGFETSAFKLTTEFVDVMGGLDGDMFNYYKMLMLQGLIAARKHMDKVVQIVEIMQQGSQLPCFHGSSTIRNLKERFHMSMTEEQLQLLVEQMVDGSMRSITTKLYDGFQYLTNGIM

[9] = target: Phosphatidylinositol 4-kinase beta (Homo sapiens) (UniProt Q9UBF8); settings: at 1 µM
[10] = target: Sphingosine kinase 1 (Homo sapiens) (UniProt Q9NYA1); settings: at 0.1 µM
Chain of Sphingosine kinase 1 (Homo sapiens) (Q9NYA1 whole entry): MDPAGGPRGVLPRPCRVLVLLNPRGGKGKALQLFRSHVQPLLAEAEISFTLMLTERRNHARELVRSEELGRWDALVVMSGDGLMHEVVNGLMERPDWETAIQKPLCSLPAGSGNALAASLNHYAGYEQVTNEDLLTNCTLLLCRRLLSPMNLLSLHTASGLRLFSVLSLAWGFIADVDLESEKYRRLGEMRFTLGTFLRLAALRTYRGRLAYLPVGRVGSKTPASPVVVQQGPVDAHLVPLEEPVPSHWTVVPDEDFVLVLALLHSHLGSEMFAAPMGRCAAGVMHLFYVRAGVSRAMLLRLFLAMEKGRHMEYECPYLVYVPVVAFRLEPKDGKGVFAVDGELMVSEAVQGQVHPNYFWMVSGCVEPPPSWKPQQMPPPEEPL

[11] = target: Sphingosine kinase 1 (Homo sapiens) (UniProt Q9NYA1); settings: at 1 µM
[12] = target: T3, Sphingosine kinase 2 (Homo sapiens) (UniProt Q9NRA0); settings: at 0.1 µM
T3 sequence (whole entry): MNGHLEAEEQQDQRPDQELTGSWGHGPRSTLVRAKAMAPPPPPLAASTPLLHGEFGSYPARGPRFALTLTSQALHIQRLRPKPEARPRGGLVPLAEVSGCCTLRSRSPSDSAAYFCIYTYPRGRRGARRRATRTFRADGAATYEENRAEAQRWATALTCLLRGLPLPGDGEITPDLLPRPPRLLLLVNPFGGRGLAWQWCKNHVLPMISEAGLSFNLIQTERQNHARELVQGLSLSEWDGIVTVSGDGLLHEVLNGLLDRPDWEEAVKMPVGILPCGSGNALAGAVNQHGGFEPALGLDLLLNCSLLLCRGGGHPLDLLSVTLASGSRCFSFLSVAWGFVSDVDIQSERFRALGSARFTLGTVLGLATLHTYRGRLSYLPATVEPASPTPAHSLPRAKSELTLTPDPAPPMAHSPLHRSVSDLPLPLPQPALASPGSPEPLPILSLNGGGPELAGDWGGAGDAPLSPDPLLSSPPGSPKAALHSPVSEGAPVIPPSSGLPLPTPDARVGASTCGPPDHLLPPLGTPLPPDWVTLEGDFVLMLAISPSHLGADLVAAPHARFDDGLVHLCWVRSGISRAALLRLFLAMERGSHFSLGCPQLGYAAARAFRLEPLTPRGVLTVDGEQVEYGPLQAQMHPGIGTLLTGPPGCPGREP

[13] = target: T3, Sphingosine kinase 2 (Homo sapiens); settings: at 1 µM
[14] = target: Casein kinase II subunit alpha (Homo sapiens) (UniProt P68400); settings: at 0.1 µM
Chain of Casein kinase II subunit alpha (Homo sapiens) (P68400 whole entry, looked up): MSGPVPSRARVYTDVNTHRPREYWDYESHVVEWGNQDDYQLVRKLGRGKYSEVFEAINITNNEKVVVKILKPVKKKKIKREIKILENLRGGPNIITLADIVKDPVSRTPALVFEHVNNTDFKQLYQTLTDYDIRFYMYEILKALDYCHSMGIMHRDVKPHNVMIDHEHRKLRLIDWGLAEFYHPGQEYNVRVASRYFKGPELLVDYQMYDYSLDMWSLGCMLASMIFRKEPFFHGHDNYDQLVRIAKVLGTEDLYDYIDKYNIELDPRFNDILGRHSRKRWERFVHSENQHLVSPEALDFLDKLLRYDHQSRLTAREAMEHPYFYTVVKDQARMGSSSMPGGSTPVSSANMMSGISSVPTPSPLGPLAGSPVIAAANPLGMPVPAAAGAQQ

[15] = target: Casein kinase II subunit alpha (Homo sapiens) (UniProt P68400); settings: at 1 µM
[16] = target: T4, Inhibitor of nuclear factor kappa-B kinase subunit alpha (Homo sapiens) (UniProt O15111); settings: at 0.1 µM
T4 sequence (whole entry): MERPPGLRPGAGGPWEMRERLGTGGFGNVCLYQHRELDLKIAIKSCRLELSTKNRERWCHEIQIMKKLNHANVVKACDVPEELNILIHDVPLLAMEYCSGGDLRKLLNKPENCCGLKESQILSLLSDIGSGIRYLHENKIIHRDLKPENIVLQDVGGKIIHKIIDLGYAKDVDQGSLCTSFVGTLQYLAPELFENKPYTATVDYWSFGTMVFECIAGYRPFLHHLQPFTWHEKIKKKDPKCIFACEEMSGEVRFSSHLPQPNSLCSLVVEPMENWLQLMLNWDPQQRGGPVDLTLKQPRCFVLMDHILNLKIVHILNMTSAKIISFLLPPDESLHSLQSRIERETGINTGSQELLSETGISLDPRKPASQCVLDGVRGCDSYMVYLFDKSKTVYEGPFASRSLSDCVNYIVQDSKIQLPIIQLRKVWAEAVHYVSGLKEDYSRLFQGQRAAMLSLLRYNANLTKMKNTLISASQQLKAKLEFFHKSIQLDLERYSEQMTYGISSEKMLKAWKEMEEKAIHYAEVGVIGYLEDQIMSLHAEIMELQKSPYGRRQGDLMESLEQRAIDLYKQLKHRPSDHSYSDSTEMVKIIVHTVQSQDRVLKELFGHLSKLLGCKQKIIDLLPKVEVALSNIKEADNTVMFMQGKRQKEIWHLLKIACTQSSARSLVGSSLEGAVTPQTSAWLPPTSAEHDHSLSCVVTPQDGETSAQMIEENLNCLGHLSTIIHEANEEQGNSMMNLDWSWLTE

[17] = target: T4, Inhibitor of nuclear factor kappa-B kinase subunit alpha (Homo sapiens); settings: at 1 µM
[18] = target: T5, Inhibitor of nuclear factor kappa-B kinase subunit beta (Homo sapiens) (UniProt O14920); settings: at 0.1 µM
T5 sequence (whole entry): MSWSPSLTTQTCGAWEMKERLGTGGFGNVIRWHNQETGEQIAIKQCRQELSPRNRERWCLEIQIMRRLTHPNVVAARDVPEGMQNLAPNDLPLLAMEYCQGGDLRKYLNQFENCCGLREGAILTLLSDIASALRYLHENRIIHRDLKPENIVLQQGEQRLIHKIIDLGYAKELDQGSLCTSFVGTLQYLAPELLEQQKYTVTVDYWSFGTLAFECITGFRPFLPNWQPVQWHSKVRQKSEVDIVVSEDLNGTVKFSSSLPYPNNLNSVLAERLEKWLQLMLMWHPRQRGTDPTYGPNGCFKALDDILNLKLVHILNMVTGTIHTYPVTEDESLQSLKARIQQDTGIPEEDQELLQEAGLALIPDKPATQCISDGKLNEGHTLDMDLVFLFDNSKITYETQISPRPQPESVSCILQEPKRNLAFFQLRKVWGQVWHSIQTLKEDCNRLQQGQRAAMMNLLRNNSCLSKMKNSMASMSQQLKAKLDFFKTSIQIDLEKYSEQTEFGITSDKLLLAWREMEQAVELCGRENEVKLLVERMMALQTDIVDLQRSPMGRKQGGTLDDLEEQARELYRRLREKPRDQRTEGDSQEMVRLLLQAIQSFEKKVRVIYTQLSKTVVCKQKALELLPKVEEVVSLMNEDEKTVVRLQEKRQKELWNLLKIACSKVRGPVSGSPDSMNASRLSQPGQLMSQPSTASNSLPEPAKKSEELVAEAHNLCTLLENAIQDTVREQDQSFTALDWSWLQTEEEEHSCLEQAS

[19] = target: T5, Inhibitor of nuclear factor kappa-B kinase subunit beta (Homo sapiens); settings: at 1 µM
[20] = target: T6, Inhibitor of nuclear factor kappa-B kinase subunit epsilon (Homo sapiens) (UniProt Q14164); settings: at 0.1 µM;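 also: mean inhibition of IKKε reported, from the GSK PKIS dataset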
T6 sequence (whole entry): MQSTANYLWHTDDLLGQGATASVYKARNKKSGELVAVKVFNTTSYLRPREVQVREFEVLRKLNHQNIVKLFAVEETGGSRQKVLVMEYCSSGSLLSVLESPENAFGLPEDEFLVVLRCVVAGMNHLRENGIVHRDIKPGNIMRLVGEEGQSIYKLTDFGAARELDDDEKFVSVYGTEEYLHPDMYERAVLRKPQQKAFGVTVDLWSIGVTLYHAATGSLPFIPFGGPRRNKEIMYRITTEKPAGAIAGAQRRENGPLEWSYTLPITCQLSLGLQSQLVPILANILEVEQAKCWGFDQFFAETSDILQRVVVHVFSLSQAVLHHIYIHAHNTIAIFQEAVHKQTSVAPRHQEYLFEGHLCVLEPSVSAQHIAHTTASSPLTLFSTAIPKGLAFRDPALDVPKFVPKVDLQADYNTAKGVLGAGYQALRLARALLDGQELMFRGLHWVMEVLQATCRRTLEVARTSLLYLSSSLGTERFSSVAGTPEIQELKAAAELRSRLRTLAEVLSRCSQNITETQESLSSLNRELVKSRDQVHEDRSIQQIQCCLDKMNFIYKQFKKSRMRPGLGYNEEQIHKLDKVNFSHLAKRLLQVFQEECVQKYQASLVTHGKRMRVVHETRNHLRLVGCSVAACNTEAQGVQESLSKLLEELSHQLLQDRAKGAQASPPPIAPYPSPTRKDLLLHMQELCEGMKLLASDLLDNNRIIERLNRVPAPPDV

SMILES | inhibition [1] [%] | inhibition [2] [%] | inhibition [3] [%] | inhibition [4] [%] | inhibition [5] [%] | inhibition [6] [%] | inhibition [7] [%] | inhibition [8] [%] | inhibition [9] [%] | inhibition [10] [%] | inhibition [11] [%] | inhibition [12] [%] | inhibition [13] [%] | inhibition [14] [%] | inhibition [15] [%] | inhibition [16] [%] | inhibition [17] [%] | inhibition [18] [%] | inhibition [19] [%] | inhibition [20] [%]
CC(C)c1ccc(-c2cc(-c3c[nH]nc3-c3ccccn3)ccn2)cc1 | 1.41 | -1.6 | -2.44 | 0.78 | 1.76 | 0.89 | 4.14 | 1.73 | 0.67 | 1.34 | -1.66 | -0.31 | -1.09 | 0.16 | 0.83 | 7.45 | -4.49 | 1.97 | -0.35 | 1.33
Fc1cccc(COc2ccc(Nc3ncncc3C#Cc3ccccc3)cc2Cl)c1 | 2.58 | -0.38 | 3.43 | 3.88 | 2.67 | 1.53 | 1.09 | 1.02 | -1.52 | 1.58 | -2.79 | -1.37 | 0.98 | 4.56 | 11.3 | 6.1 | 4.54 | 8.5 | 9.35 | 7.72
CCS(=O)(=O)c1ccc(OC)c(Nc2ncc(-c3cccc(C(C)=O)c3)o2)c1 | 1.14 | -0.6 | 4.89 | 2.7 | 1.8 | 0.22 | -1.96 | 2.44 | -1.58 | 13.1 | -2.18 | 0.25 | 0.73 | 6.61 | 21.6 | -1.71 | -1.11 | 5.35 | 5.04 | 6.89
